In PubChem BioAssay:
The source made the active and inactive calls.

Experiments:
Albumin (Bos taurus) = Albumin (Bos taurus) (UniProt P02769); assay: compounds binding labelled BSA control protein – biochemical, small-molecule microarray, Alexa647 label, 635/667 nm fluorescence, artefact control for SMM control protein annotation, profiling panel (AID 1118); details: BSA-A647 binding, fluorescence 635 nm, higher = more signal;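 note: score merges 667 nm emission intensity and signal-to-noise per printed compound spot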
Albumin (Bos taurus), sequence (P02769 whole entry, looked up): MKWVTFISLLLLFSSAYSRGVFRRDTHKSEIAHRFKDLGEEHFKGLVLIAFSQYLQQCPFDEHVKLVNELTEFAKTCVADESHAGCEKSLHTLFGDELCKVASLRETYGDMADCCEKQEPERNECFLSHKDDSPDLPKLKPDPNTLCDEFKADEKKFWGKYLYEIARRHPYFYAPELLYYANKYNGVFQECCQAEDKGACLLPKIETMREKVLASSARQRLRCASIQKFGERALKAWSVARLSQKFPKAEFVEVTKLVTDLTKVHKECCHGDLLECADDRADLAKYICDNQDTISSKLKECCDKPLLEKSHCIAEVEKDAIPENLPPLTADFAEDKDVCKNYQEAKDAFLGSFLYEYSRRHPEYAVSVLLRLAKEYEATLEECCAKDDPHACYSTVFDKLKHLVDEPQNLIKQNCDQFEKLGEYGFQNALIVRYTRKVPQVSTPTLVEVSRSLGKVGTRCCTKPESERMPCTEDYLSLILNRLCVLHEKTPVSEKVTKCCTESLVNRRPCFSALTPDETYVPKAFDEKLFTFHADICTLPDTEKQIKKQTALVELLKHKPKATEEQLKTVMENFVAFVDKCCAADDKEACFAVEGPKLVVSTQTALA

[1] = probe aXIP binding to arrayed compounds – biochemical, NeuroSMM set, 635/667 nm fluorescence, primary screen (AID 1119); details: small-molecule microarray, higher = more signal, called active from +8 up or from −8 down;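 note: probe is the protein aXip251-270 applied at 1 µg/mL to compound-printed slides; binding of probe to printed compounds measured as 667 nm fluorescence plus signal to noise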
[2] = probe aNOTCH3 binding on compound microarray – biochemical, small-molecule microarray, 635/667 nm fluorescence, primary screen (AID 1120); details: higher = more signal;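 note: probe is a biotin-tagged antibody raised against NOTCH3 rather than NOTCH3 protein; score merges spot fluorescence near 667 nm with spot signal to noise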
[3] = probe aNOTCH2 binding on compound microarray – biochemical, small-molecule microarray, 635/667 nm fluorescence, primary screen (AID 1121); details: higher = more signal;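 note: score merges feature fluorescence read at 667 nm with its signal to noise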
[4] = target: Carbonic anhydrase 2 (Homo sapiens) (UniProt P00918); assay: compounds binding carbonic anhydrase 2 – biochemical, small-molecule microarray, Alexa647-labelled CAII, profiling panel (AID 1122); details: CAII-A647 binding fluorescence, higher = more signal
[5] = COS7 lysate on small-molecule microarray, probe aHis, 635 nm (AID 1123); details: COS7 cell lysate, fluorescence, higher = more signal;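 note: z-score combines 667nm fluorescence intensity with signal-to-noise per printed compound spot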
[6] = probe aLAP1 signal on lysate-treated microarray – cell lysate, small-molecule microarray, COS7 lysate, primary screen (AID 1124); details: probe aLAP1, fluorescence, higher = more signal;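 note: lysate comes from COS7 cells expressing LAP1 and is applied at 0.3 µg/mL; score merges spot fluorescence near 667 nm with signal-to-noise over triplicate slides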
Sam68 (KHDRBS1) = assay: compounds binding KHDRBS1 protein – biochemical, small-molecule microarray, 635 nm fluorescence, primary screen (AID 1125); details: higher = more signal;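 note: score merges 667 nm channel intensity with signal to noise over triplicate slides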
[7] = tested on: Chordin-like protein 2 (CHRDL2); assay: compounds binding chordin-like 2 – biochemical, small-molecule microarray, 635 nm fluorescence, primary screen (AID 1126); details: fluorescence 635 nm, higher = more signal;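 note: printed compound slides probed with Chrdl2 protein at 4 µg/mL for 1 h at 4 C; score merges 667 nm emission intensity with signal to noise over three replicate slides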
[8] = target: Concanavalin-A (Canavalia ensiformis) (UniProt P02866); assay: compounds binding concanavalin A lectin – biochemical, small-molecule microarray, Alexa647 label, 635 nm, artefact control for SMM control protein annotation, primary screen (AID 1127); details: ConA-A647 binding fluorescence, higher = more signal;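 note: z combines 667 nm emission intensity with signal-to-noise across three replicate slides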
Concanavalin-A (Canavalia ensiformis), sequence (P02866 whole entry, looked up): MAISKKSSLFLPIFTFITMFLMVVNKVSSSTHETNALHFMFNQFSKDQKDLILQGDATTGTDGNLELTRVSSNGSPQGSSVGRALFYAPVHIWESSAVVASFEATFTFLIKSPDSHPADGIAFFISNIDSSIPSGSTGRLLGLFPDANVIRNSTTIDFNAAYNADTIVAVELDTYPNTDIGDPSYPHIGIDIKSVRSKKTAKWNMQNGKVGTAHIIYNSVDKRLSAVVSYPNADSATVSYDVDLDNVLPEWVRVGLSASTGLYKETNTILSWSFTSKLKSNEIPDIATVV

[9] = compounds binding Alexa647 anti-His antibody – biochemical, small-molecule microarray, 635 nm fluorescence, artefact control for SMM control protein annotation, primary screen (AID 1128); details: higher = more signal;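 note: score merges feature fluorescence with signal-to-noise for each printed compound spot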
[10] = tested on: Human papillomavirus type 1a E7 protein (residues 1-88); assay: HPV1a E7 small-molecule binders, primary screen, biochemical, small-molecule microarray, residues 1-88, 635 nm (AID 1129); details: small-molecule microarray binding, fluorescence 635 nm; higher = more signal
[11] = target: Focal adhesion kinase 1 (Homo sapiens) (UniProt Q05397); assay: PTK2 protein binding on printed compound slides – biochemical, small-molecule microarray, 635/667 nm fluorescence, BSA, DTT, primary screen (AID 1130); details: 635 nm fluorescence, higher = more signal;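 note: composite of spot emission at 667 nm and signal to noise over triplicate slides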
Focal adhesion kinase 1 (Homo sapiens), sequence (Q05397 whole entry, looked up): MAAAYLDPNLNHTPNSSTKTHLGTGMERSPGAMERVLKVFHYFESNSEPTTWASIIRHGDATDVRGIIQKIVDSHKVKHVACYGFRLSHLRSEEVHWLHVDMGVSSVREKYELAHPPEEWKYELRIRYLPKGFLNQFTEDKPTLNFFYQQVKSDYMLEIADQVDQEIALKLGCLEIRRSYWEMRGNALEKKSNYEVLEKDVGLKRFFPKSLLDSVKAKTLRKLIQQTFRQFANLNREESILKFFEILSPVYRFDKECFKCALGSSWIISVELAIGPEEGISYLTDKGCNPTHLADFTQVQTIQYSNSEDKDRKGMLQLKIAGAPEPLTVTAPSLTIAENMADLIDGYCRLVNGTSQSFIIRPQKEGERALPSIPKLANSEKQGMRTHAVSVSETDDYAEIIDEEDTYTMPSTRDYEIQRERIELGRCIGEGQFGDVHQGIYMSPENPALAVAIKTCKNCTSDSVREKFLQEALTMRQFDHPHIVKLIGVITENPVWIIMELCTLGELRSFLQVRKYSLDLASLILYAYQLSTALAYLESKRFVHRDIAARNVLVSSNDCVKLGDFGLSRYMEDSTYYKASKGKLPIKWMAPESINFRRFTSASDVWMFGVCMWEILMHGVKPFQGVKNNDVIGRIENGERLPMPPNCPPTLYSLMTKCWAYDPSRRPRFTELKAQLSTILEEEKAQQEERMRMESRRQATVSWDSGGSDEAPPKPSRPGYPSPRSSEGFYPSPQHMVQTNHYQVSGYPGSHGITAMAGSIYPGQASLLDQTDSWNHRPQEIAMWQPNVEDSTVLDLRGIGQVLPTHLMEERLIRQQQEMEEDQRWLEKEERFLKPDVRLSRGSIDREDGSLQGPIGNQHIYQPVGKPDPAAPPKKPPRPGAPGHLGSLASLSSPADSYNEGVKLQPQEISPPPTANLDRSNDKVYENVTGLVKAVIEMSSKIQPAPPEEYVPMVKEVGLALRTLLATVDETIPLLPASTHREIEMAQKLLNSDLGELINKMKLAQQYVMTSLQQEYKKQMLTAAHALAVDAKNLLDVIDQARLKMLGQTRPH

[12] = tested on: Fibrinogen (Alexa647-labelled); assay: Alexa647-fibrinogen binding to printed small molecules – biochemical, small-molecule microarray, 635/667 nm fluorescence, artefact control for SMM control-protein annotation, profiling panel (AID 1131); details: fibrinogen-A647 binding fluorescence, higher = more signal;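 note: z-score merges 667 nm fluorescence with per-spot signal-to-noise over triplicate slides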
[13] = target: Follistatin (Homo sapiens) (UniProt P19883); assay: FST protein binding to printed compounds – biochemical, small-molecule microarray, 635/667 nm fluorescence, primary screen (AID 1132); details: 635 nm fluorescence, higher = more signal
Follistatin (Homo sapiens), sequence (P19883 whole entry, looked up): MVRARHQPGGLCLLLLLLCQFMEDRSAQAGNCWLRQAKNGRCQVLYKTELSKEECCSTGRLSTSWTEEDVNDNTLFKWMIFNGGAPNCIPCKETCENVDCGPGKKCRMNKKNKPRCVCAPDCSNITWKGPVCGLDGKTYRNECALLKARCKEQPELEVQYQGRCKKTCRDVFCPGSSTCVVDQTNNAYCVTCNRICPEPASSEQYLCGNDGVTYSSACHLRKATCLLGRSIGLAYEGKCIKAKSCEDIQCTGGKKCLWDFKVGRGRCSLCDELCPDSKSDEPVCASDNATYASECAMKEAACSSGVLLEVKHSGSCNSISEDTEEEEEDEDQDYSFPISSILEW

[14] = target: Fibroblast growth factor 2 (Homo sapiens) (UniProt P09038); assay: basic fibroblast growth factor binding to printed compounds – biochemical, small-molecule microarray, 635/667 nm fluorescence, primary screen (AID 1133); details: FGF2, fluorescence 635/667, higher = more signal
Fibroblast growth factor 2 (Homo sapiens), sequence (P09038 whole entry, looked up): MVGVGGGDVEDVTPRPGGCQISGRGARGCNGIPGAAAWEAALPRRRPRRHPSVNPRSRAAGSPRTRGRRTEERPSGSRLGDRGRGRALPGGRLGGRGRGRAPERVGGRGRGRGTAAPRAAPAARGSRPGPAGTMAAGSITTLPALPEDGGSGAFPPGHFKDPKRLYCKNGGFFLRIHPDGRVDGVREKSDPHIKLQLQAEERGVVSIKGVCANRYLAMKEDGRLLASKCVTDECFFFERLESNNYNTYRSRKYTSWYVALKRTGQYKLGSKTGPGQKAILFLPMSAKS

[15] = JC-1 mitochondrial potential readout, lung cancer cells – cell-based, A549, JC-1 fluorescence, basal, 24 h, 100 nL, profiling panel (AID 1138); details: higher = more signal;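 note: A549 lung adenocarcinoma cells under basal conditions with no added stimulus; test concentration not given here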
Lefty1 = Lefty1 protein binding to printed compounds – biochemical, small-molecule microarray, 635/667 nm fluorescence, primary screen (AID 1139); details: fluorescence 635/667, higher = more signal
[16] = tested on: wheat germ agglutinin (Triticum aestivum), Alexa647-labelled; assay: Alexa647-WGA lectin binding to printed small molecules – biochemical, small-molecule microarray, 635/667 nm fluorescence, artefact control for SMM control-protein annotation, profiling panel (AID 1140); details: WGA-A647 binding, 635 nm fluorescence, higher = more signal;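 note: score merges 667 nm feature emission with signal to noise over triplicate slides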
[17] = target: Luciferin 4-monooxygenase (Photinus pyralis) (UniProt P08659); assay: inhibition of purified Photinus pyralis luciferase – biochemical, luminescence, purified enzyme, 2006 set, primary screen (AID 1141); details: purified firefly luciferase, SteadyGlo luminescence, 30 min; higher = more signal, called active from +8 up or from −8 down;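 note: cell-free assay with purified firefly luciferase at 100 ng per well in PBS; test concentration not given here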
Luciferin 4-monooxygenase (Photinus pyralis), sequence (P08659 whole entry, looked up): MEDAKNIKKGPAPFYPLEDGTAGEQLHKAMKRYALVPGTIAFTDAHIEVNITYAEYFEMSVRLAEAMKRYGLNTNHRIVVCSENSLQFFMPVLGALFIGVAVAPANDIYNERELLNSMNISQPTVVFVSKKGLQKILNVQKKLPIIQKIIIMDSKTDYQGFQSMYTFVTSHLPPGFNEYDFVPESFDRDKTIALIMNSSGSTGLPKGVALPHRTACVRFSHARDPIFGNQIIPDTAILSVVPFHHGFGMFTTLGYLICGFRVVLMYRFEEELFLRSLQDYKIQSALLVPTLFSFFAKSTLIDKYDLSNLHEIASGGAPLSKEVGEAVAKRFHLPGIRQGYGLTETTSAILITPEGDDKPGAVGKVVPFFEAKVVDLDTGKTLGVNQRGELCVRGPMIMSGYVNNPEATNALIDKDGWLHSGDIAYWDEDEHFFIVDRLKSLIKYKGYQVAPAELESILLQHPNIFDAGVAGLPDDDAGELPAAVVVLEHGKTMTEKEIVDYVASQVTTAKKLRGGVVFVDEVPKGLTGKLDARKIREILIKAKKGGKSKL

Compound	composite z-score (Albumin (Bos taurus))	composite Z-score [1]	composite z-score [2]	composite z-score [3]	composite z-score [4]	composite z-score [5]	composite z-score [6]	composite z-score (Sam68 (KHDRBS1))	composite z-score [7]	composite z-score [8]	composite z-score [9]	composite z-score [10]	composite z-score [11]	composite z-score [12]	composite z-score [13]	composite z-score [14]	z-score [15]	composite z-score (Lefty1)	composite z-score [16]	z-score [17]
C=CC[C@]1(C(=O)O)N=C(c2ccc(OCCCO)cc2)O[C@H]1c1ccccc1CN=[N+]=[N-]	0.659	0.168 (inactive)	-0.0447	-0.157	0.876	1.23	-0.201	-0.103	0.0037	0.0681	0.518	-0.583	0.174	-0.276	0.349	-0.39	0.00796	-0.316	0.184	-0.893 (inactive)
OCCCc1cc[n+](Cc2cccc(OC(F)(F)F)c2)cc1	0.589	0.755 (inactive)	0.147	-0.101	0.842	2.02	0.348	1.28	0.421	1.09	1.62	1.01	0.917	0.315	1.18	0.58	-0.672	0.714	0.889	1.14 (inactive)
O=C1c2ccccc2[C@@]2(Cc3ccccc3N(Cc3ccccc3)C2=O)[C@H](c2ccc(CO)cc2)N1Cc1ccccc1C(F)(F)F	0.811	-0.372 (inactive)	-0.128	-0.0705	0.781	1.04	-0.381	-1.31	-1.5	-0.486	1.88	-0.911	-0.676	-2.02	-0.368	-0.721	1.78	-1.04	-0.749	-0.666 (inactive)
CC(C)[Si]1(C(C)C)O[C@@H](c2ccccc2)c2cc(-c3ccc(-c4ccc(Cl)c(Cl)c4)o3)nc(CCc3ccccc3)c21	-1.24	0.0953 (inactive)	-0.226	-0.148	0.287	0.143	0.312	-0.141	-1.59	-1.04	-0.203	-0.339	-0.389	-1.27	-2.16	-0.614	-0.107	-1.08	-1.58	-0.7 (inactive)
CC(C)OC(=O)C1=CCC(c2cccc(Cl)c2)O1 (stereo not given)	0.569	0.403 (inactive)	-0.36	-0.169	0.848	2.72	-0.157	0.649	-1.72	0.417	0.872	0.291	-0.0871	0.455	-0.328	-1.59	-1.4	-1.11	0.58	2.09 (inactive)
[N-]=[N+]=NCc1ccccc1[C@H]1OC(c2ccc(OCCCO)cc2)=N[C@@]1(Cc1ccccc1)C(=O)NCC(O)CO (stereo not given in full)	0.691	0.0638 (inactive)	0.506	-0.0013	0.76	3.42	0.941	0.966	-0.609	-0.0213	1.86	1.25	1.08	0.726	0.474	-0.0723	1.2	-0.994	0.486	0.142 (inactive)
[N-]=[N+]=Nc1ccccc1C[C@]1(C(=O)N2CCCCC2)N=C(c2ccc(OCCCO)cc2)O[C@H]1c1ccccc1N=[N+]=[N-]	0.94	0.121 (inactive)	0.311	0.252	0.623	2.91	1.17	1.29	-0.292	0.979	1.6	1.24	0.544	0.945	1.18	0.806	0.591	-0.105	0.811	-3.15 (inactive)
C[C@H]1C2[C@H](Cc3ccccc3)NC(=O)[C@]23C(=O)N[C@H](Cc2ccccc2)C(=O)N[C@H](Cc2ccccc2)C(=O)NC/C=C/CCC/C=C/C3[C@@H]2O[C@]12C (stereo not given in full)	0.63	0.312 (inactive)	-0.246	-0.115	0.312	1.25	0.338	0.179	0.8	0.472	0.896	1.18	0.0256	0.304	1.08	0.519	-0.256	1.56	0.756	-3.27 (inactive)
CCOC(=O)C1=CC[C@@H](c2ccccc2)N(S(=O)(=O)c2ccc(C)cc2)[C@H]1c1ccc(C#N)cc1	0.801	0.662 (inactive)	0.116	-0.0158	0.356	1.56	0.791	1.33	-1.25	1.12	1	1.19	0.456	0.931	-0.0375	-0.732	2.11	-0.507	1.23	1.23 (inactive)
C=CCNC(=O)[C@H]1[C@@H]2C(=O)O[C@@H](c3ccccc3)[C@@H](c3ccccc3)N2[C@@H](c2ccc(O)cc2)[C@]12C(=O)Nc1ccc(C#Cc3ccc(OC)cc3)cc12	-0.208	-0.155 (inactive)	-0.0903	0.0086	0.38	1.68	0.616	1.3	0.704	0.552	0.194	1.22	0.403	0.789	1.16	1.13	-0.769	0.597	0.278	0.153 (inactive)
O=C1O[C@@H](c2ccccc2)[C@@H](c2ccccc2)N2[C@@H](c3ccc(O)cc3)[C@]3(C(=O)Nc4ccc(C#CCCO)cc43)[C@@H](C(=O)N3CCCCCCC3)[C@H]12	-0.126	5.37 (inactive)	1.3	0.612	0.766	3.26	0.991	1.16	1.43	0.884	2.27	1.24	0.724	0.952	1.42	0.94	-0.158	1.26	1.21	0.0848 (inactive)
O=C1O[C@H](c2ccccc2)[C@H](c2ccccc2)N2[C@H]1[C@@H](C(=O)NC[C@H](O)c1ccccc1)[C@]1(C(=O)Nc3ccc(C#CC4=CCCCC4)cc31)[C@H]2c1ccc(O)cc1	0.296	-1.22 (inactive)	0.0112	-0.124	0.397	1.98	0.826	1.29	0.594	1.09	1.86	1.17	0.191	0.826	1.35	1.59	-1.38	0.82	0.331	-1.5 (inactive)
COCCOC(=O)N1C(=O)[C@@]2(c3cc(C#Cc4ccc(OC)cc4)ccc31)[C@H](c1ccc(O)cc1)N1[C@H](c3ccccc3)[C@H](c3ccccc3)OC(=O)[C@H]1[C@@H]2C(=O)N1CCN(c2ncccn2)CC1	0.303	-0.321 (inactive)	0.0486	-0.0956	0.395	1.48	0.406	1.2	-0.126	0.657	1.23	1.18	0.351	0.624	1.36	0.712	-0.863	0.604	0.584	0.384 (inactive)
C=CCN1Cc2ccccc2C[C@]2(N=C(c3ccc(OCCCO)cc3)O[C@@H]2c2ccccc2)C1=O	0.025	0.862 (inactive)	0.0276	0.101	0.605	2.42	0.75	1.3	1.14	1.18	1.66	1.12	0.692	0.441	1.36	1.76	1.21	0.706	0.436	-1.87 (inactive)
COc1ccc([Si](C)(C)[C@H]2[C@H](CCO)O[C@@]3(C(=O)N(Cc4ccccc4)c4ccc(N5C(=O)COc6ccccc65)cc43)[C@@H]2C)cc1	0.449	0.412 (inactive)	-0.0431	-0.0552	0.443	0.69	0.11	-0.101	-0.516	0.211	-0.12	-0.127	-0.0125	0.26	-0.242	-0.116	0.771	-0.0702	1.1	-0.369 (inactive)
[N-]=[N+]=Nc1ccccc1[C@@H]1OC(c2ccc(OCCCO)cc2)=N[C@]1(CCS(=O)(=O)c1ccccc1)C(=O)O	0.829	0.834 (inactive)	0.416	-0.0323	0.683	1.61	-0.252	1.31	0.012	1.15	1.12	1.22	0.688	1.03	1.25	0.933	-1.83	0.874	0.867	-15.1 (active)
C=C[C@H](C)[C@H](OC(=O)Nc1ccc(OC)cc1)c1ccc(O)c2ccccc12	0.171	0.741 (inactive)	-0.185	-0.193	0.696	0.702	0.513	-0.07	0.396	-0.503	-0.732	-0.337	-0.208	0.604	0.782	0.39	-1.6	0.47	0.0411	-3.78 (inactive)
